# Bioassay records deposited in PubChem BioAssay by several laboratories.
# In the library only some 1.2% were active in any assay of this set; here they are far more common.
# PrP 5UTR inh: inhibition of PrP 5' UTR reporter expression. cell-based PrP 5' UTR mRNA reporter, plate reader. inhibition, % (no concentration beside the values). 340,000 compounds, 0.35% hits. AID 488862; in the data active = inhibition above about 52%
# TcdB inh: inhibitors of Clostridioides difficile toxin B glycohydrolase. P18177. TcdB glycohydrolase enzymatic assay, plate reader. inhibition, % at 9.99 µM. 350,000 compounds, 0.24% hits. AID 652162; in the data active = inhibition above about 10%
# PfHsp40 yeast: restores yeast growth despite PfHsp40 toxicity; growth rescue, % at 12.5 µM; AID 504582; S. cerevisiae expressing PfHsp40, growth rescue, ATP luminescence; 340,000 compounds, 0.68% hits; in the data active = growth rescue above about 28%, passing the limit was not always enough; inconclusive = no clear call, values can overlap the other calls;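 note: yeast W303a lacking pdr1 and pdr3 grown in galactose medium; growth measured after three days at 30 °C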
# Sa RN4220 lethal: S. aureus RN4220 growth inhibition. OD600, 16 h. inhibition, % (test concentration not listed). 330,000 compounds, 0.33% hits; in the data active = inhibition above about 85%
# ugtP null kill: growth inhibition of S. aureus ugtP deletion strain. S. aureus RN4220 ugtP deletion, OD600 growth, 16 h. growth inhibition, % (concentration not given with the values). 330,000 compounds, 0.54% hits; in the data active = growth inhibition above about 68%
# Numbers stand for hits; 0 = inactive; ? = inconclusive; - = no result shown.
SMILES,PrP 5UTR inh,TcdB inh,PfHsp40 yeast,Sa RN4220 lethal,ugtP null kill
CC(C)N1CCN(c2ccc(OC[C@H]3CO[C@](Cn4cncn4)(c4ccc(Cl)cc4Cl)O3)cc2)CC1,0,0,222,-,-
COC(=O)c1ccc2nc(-c3ccc4c(c3)OCO4)cn2c1,0,0,0,0,0
CCn1c(C)nc2cc(C(=O)N/N=C/c3ccc(OC)c(O)c3)ccc21,0,11,0,-,-
C/C=C/c1ccc([C@@H]2[C@H]3CN(C(=O)Nc4ccc(F)cc4)CCCCN3[C@H]2CO)cc1,-,0,-,-,-
O=C1Nc2ccc(Br)cc2C1Cc1ccccc1F (stereo not drawn),0,28,0,0,0
Cc1ccc(S(=O)(=O)N2CCOCC2)cc1C(=O)NCCCN1CCCC1=O,-,11,-,-,-
Oc1[nH]c2ccc(Br)cc2c1N=NC(=S)Nc1ccc(F)cc1,0,0,0,99,100
Cc1nn(-c2ccccc2)c(C)c1C=Nn1cnnc1,-,-,-,0,0
O=C(C[C@@H]1C[C@@H]2c3cc(NC(=O)C4CCOCC4)ccc3O[C@@H]2[C@H](CO)O1)NCc1ccccc1F,-,0,-,-,-
CCCN1C[C@H](C)[C@H](OC)CN(C)C(=O)c2cc(NC(=O)C3CC3)ccc2OC[C@H]1C,-,0,-,-,-
C[C@@H]1CN([C@H](C)CO)S(=O)(=O)c2ccc(Br)cc2O[C@H]1CN(C)C(=O)CN(C)C,-,0,-,-,-
C[C@H](CO)N1C[C@H](C)[C@H](CN(C)C(=O)c2ccccc2)OCCCC[C@H](C)Oc2ccc(NC(=O)Nc3ccc(C(F)(F)F)cc3)cc2C1=O,-,0,-,-,-
CCN1/C(=C/c2ccc3cc(C)ccc3[n+]2CC)Sc2cc(C)ccc21,0,0,0,100.2,100.4
CC1CC(C)CN(C(=O)C2CCC(CNc3c(N4CCCCC4)c(=O)c3=O)CC2)C1 (stereo not drawn),0,0,53.1,0,0
O=C(O)c1cccc2c1-c1ccc([N+](=O)[O-])cc1C2=O,0,0,0,-,-
C[C@H]1CN([C@@H](C)CO)C(=O)c2cc(-c3cccc(F)c3)cnc2O[C@H]1CN(C)C(=O)C1CCC1,-,0,-,-,-
O=C(NCCCN1CCCC1=O)c1cc(S(=O)(=O)N2CCN(c3ccccc3)CC2)ccc1Cl,0,0,0,0,0
CCn1c(C)nc2cc(C(=O)N/N=C/c3ccc(OC)cc3)ccc21,0,0,0,-,-
CN(C(=O)COC(=O)CNC(=O)c1ccccc1Cl)c1ccccc1,0,15,0,0,0
Cc1ccc(S(=O)(=O)NCCCCCC(=O)NC(C)(C)CO)cc1,0,-,51,0,0
Cc1ccc(S(=O)(=O)N2C(c3ccc4c(c3)OCO4)CC=C(C(=O)O)C2c2ccc(F)cc2)cc1 (stereo not drawn),-,-,-,0,0
Cc1ccc(S(=O)(=O)NC2CCCCC2)cc1,0,0,0,0,0
Cc1cccc(NC(=S)N/N=C/c2ccc([N+](=O)[O-])s2)c1,0,-,56,-,-
CCCn1c(N)c(C(=O)COC(=O)c2cccc(S(=O)(=O)N3CCOCC3)c2)c(=O)[nH]c1=O,0,13,0,0,0
COc1ccccc1/C=N/NC(=O)CC(=O)NCc1ccccc1,0,10.5,0,-,-
SMILES,PrP 5UTR inh,TcdB inh,PfHsp40 yeast,Sa RN4220 lethal,ugtP null kill
CCc1ccc(/C=C2\SC(=S)N(CCCC(=O)NCCCN3CCOCC3)C2=O)cc1,-,0,-,-,-
CC12CCC(=O)N1C(C(=O)OCc1c(Cl)cccc1Cl)CS2 (stereo not drawn),0,12.1,0,0,0
Cc1cc(-c2ccccc2)n(-c2cc(NN=Cc3ccccc3O)ncn2)n1,-,-,-,0,101
CCOC(=O)c1[nH]nc(-c2c(O)cc(C)cc2O)c1-c1csc(C)n1,0,-,0,0,0
CCc1ccc2c(c1)/C(=C/C(=O)c1cccs1)C(=O)N2,0,-,0,97,97
O=C(O)c1ccc(C=NN=C2c3ccccc3-c3ccccc32)cc1,0,0,0,-,-
COc1ccc2c3c([nH]c2c1)[C@H](CO)N(C(=O)CN(C)C)CC31CN(CC2CC2)C1,-,0,-,-,-
CC(=O)C1=CCC(c2ccc(C)cc2)N(S(=O)(=O)c2ccc(C)cc2)C1 (stereo not drawn),-,12,-,-,-
COc1cc(/C=C/c2cc[n+](C)cc2)ccc1OCC(=O)Nc1ccc(Cl)c(Cl)c1,0,0,0,0,100
COc1cc(C(=O)Nc2scc(-c3ccccc3)c2C(=O)O)cc(OC)c1OC,0,13.1,0,0,0
CC1CC(=O)N(c2ccc(NCCc3ccc(O)cc3)c([N+](=O)[O-])c2)C1=O (stereo not drawn),0,12,0,0,0
Cc1cc(N/N=C/c2ccncc2)nc2ccccc12,0,11.6,0,-,-
O=C(NC(=S)NC1CCCCCC1)c1cncc(Br)c1,0,-,33,0,0
C[C@@H]1CCCCO[C@@H](CN(C)C(=O)C2CCCCC2)[C@@H](C)CN([C@@H](C)CO)C(=O)c2cc(NS(=O)(=O)c3cn(C)cn3)ccc2O1,-,0,-,-,-
CC(C)Sc1cc(N2CCCC2)nc(-c2ccccc2)n1,0,-,0,0,0
Cc1ccc(C(=O)Nc2cccc([N+](=O)[O-])c2)cc1S(=O)(=O)Nc1cccc(C(=O)O)c1,0,0,0,0,94
COc1ccc(NC(=O)Nc2cccc3c2O[C@@H](CN(C)Cc2ccc(C(=O)O)cc2)[C@H](C)CN([C@H](C)CO)C3=O)cc1,-,0,-,-,-
CCc1ccc(C2NC(=S)NC3=C2C(=O)N(c2ccccc2OC)C(c2ccc(CC)cc2)N3)cc1 (stereo not drawn),0,-,0,0,0
OCCN(CCO)c1cc2c3ccccc3ccc2c2ccccc12,0,0,528.5,0,0
C[C@H]1CN([C@@H](C)CO)S(=O)(=O)c2ccc(/C=C/c3ccccc3)cc2O[C@H]1CN(C)C(=O)NC1CCCC1,-,0,-,-,-
C[C@@H]1CN([C@H](C)CO)C(=O)c2cc(NC(=O)Nc3cccc4ccccc34)ccc2O[C@H]1CN(C)C(=O)Nc1cccc2ccccc12,-,0,-,-,-
O=C1C=CC(=O)C2C1C1(Cl)C(Cl)=C(Cl)C2(Cl)C1(Cl)Cl (stereo not drawn),0,0,54,88,97
Oc1ccc(-c2nccc(-c3ccc(Cl)cc3)n2)cc1,0,0,-,0,0
Oc1c(Br)cc(Br)cc1/C=N/NC(=S)N[C@H]1CC2C=CC1C2 (stereo partly drawn),0,0,78,-,-
NCCCCC1NC(=O)C(CCC(=O)O)NC(=O)c2cc([N+](=O)[O-])cc(I)c2SCC(C(=O)NCC(N)=O)NC1=O (stereo not drawn),-,-,-,0,0
SMILES,PrP 5UTR inh,TcdB inh,PfHsp40 yeast,Sa RN4220 lethal,ugtP null kill
O=C(C[C@@H]1C[C@@H]2c3cc(NC(=O)c4ccc5c(c4)OCO5)ccc3O[C@@H]2[C@@H](CO)O1)NCc1cccc(F)c1,-,17,-,-,-
CCCCCCCCNC(=O)/C(C#N)=C/c1ccccc1[N+](=O)[O-],0,0,355,0,91
C[C@H]1CN([C@@H](C)CO)C(=O)c2cccc(NS(=O)(=O)c3ccc(Cl)cc3)c2O[C@@H]1CN(C)S(=O)(=O)c1ccccc1,-,0,-,-,-
CN(C)CC(=O)N[C@H]1CC[C@@H](CC(=O)NCCN2CCCCC2)O[C@H]1CO,-,0,-,-,-
C/C(=N\NC(=O)c1ccc(O)cc1)c1cccc(NC(=O)c2ccc(Cl)cc2)c1,0,0,44,-,-
O=C(Nc1ccccc1)C1=C(c2ccccc2)S(=O)(=O)CCS1(=O)=O,0,0,0,90,100
COc1ccc(C(=O)NNC(=S)NC(=O)c2ccc(Cl)cc2)cc1,0,0,0,0,0
